Bioassay records from PubChem.
Most compounds without a hit are left out; they make up all but 12% or so of the library.
Ins promoter up: MIN6 insulin promoter up-regulation. MIN6 insulin promoter-GFP reporter, high-content imaging; stronger effect = higher value. 190,000 tested, 0.3% active. z-score at 5 µM. AID 1625;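 active means z-score above 3 at 5 µM with at least 500 cells counted in the well; inconclusive means wells under 500 cells, flagged as cytotoxic or low count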
L major viab: Leishmania major promastigote growth inhibition | Leishmania major promastigotes, resazurin fluorescence viability | inhibition, % at 10 µM | 200,000 tested, 9% active; in the data active means inhibition above about 50%;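 further: promastigotes grown with compound for 44 hours at 28 °C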
Cl transport mod: KCC2 (human) Cl- transport modulation; KCC2 cells, thallium flux FluoZin-2 fluorescence; B-score of Tl+ flux slope (higher = more flux/activation; lower = inhibition) at 10 µM; 190,000 tested, 2.2% active;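 active means thallium flux slope and its plate-corrected score both differing from the plate sample mean at a set confidence after two filtering rounds, in either direction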;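 further: slope of fluorescence scaled to starting intensity during 10 to 20 s after thallium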
Target sequence (Q9H2X9 whole entry, looked up): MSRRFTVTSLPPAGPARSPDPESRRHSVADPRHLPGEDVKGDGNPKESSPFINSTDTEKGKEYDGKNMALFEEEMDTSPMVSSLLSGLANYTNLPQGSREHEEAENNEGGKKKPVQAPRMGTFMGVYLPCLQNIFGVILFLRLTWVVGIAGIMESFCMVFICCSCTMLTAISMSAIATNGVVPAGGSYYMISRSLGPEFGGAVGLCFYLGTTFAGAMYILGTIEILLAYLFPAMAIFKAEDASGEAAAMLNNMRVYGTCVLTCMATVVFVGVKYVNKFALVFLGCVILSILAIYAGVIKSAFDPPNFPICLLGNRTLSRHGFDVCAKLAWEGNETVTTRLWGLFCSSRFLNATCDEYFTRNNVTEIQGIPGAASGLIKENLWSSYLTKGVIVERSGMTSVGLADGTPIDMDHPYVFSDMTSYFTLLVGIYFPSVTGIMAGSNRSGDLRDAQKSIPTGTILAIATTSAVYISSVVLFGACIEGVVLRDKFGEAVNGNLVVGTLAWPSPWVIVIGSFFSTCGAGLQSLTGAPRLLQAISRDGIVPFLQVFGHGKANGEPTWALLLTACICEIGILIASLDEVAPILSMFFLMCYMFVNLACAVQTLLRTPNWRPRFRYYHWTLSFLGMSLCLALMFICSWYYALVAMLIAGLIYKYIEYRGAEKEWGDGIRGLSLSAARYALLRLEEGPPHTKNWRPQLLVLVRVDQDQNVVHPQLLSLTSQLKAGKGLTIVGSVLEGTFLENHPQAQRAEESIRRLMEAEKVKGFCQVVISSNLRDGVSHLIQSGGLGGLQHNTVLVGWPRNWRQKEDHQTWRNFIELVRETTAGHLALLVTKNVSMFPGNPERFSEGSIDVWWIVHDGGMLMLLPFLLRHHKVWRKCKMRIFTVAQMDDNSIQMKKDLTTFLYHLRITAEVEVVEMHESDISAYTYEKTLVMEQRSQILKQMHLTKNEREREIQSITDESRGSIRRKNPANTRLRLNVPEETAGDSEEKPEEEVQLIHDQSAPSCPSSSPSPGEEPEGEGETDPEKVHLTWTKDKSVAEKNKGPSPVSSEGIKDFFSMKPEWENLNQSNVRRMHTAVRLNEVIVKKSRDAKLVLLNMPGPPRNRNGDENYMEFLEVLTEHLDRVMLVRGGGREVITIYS
WT yeast gro inh: growth inhibition of WT yeast, mitochondrial fusion screen. AID 1362. mitochondrial fusion phenotypic screen, WT strain. 190,000 tested, 2.1% active. inhibition, % at 10 µM; in the data active means inhibition above about 58%; tested in S. cerevisiae
ROMK primary: modulators of human ROMK potassium channel; P48048; B-score at 10 µM; Tet-inducible ROMK, thallium flux fluorescence; actives lie on both sides; 130,000 tested, 2% active;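 active means signal ratio slope over the read window, or its plate-corrected B-score, at least 3 SD from the plate mean, either direction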;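 further: B-score of the F/F0 ratio slope over 7 to 12 s after thallium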
Insulin prom inh: TRM-6 insulin promoter activity inhibition. TRM-6 cells (human fetal islet line), insulin promoter-eGFP reporter, imaging; reporter expression induced with tamoxifen. inhibition, % at 2 µM. 130,000 tested, 0.9% active;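 active means inhibition above the mean plus 3 SD, with well images judged a real hit on visual review, cut at about 60% in these data, passing the limit was not always enough; inconclusive means inhibition over the cutoff but images rejected on review; inactive means inhibition not above the cutoff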
KCC2 sec1: KCC2 (human) modulation, secondary assay; shares compounds with Cl transport mod; AID 1713; normalised thallium flux (F/F0 slope) at 10 µM; HEK293-KCC2, thallium flux, FluoZin2 fluorescence; stronger effect = higher value; 3,700 tested, 15% active;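 active means thallium flux slope above the same plate's solvent-only control mean plus 3 SD; inconclusive means the two replicate wells disagree; inactive means no significant difference from solvent-only control wells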
KCC2 bumet counter: thallium flux despite bumetanide block in KCC2 cells, secondary assay 3. shares compounds with Cl transport mod. HEK293-KCC2 + bumetanide/ouabain, thallium flux FluoZin2; stronger effect = higher value. normalized thallium flux at 10 µM. 3,700 tested, 49% active. AID 1714;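 active means thallium entry rate above the same plate's blocked-transporter control wells by more than 3 SD; inconclusive means the two repeat wells disagree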;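 further: raw slope of fluorescence over initial fluorescence between 10 and 20 s after thallium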
KCC2 secondary2: confirmation of human KCC2 transport modulators. shares compounds with Cl transport mod. HEK293-KCC2, thallium flux FluoZin2 fluorescence; actives lie on both sides; F/F0 rise rate, 10–20 s post-thallium. normalized thallium flux at 10 µM. 3,700 tested, 23% active. AID 1715;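 active means thallium flux slope more than 3 SD above or below the plate's solvent-only control mean, mostly below; inconclusive means the two repeat wells disagreed; inactive means no significant shift from solvent-only controls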;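 further: raw slope with 0.1% DMSO as baseline and bumetanide as block control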
HEK293 Tl flux: acts in parental HEK cells, KCC2 counter-screen; shares compounds with Cl transport mod; HEK293 parental cells, thallium flux FluoZin2, ouabain; baseline-ratio fluorescence slope, 10–20 s after thallium; thallium flux rate (normalised fluorescence) at 10 µM; 3,700 tested, 46% active;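 active means thallium flux rate significantly above the same plate's solvent-only control wells, beyond their mean plus 3 SD; inconclusive means the two replicate wells gave conflicting results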
KCC2 retest ouab: confirmation of human KCC2 modulators with ouabain. 3,700 tested, 48% active. shares compounds with Cl transport mod. raw Tl+ flux slope (below DMSO = inhibition, above = activation) at 10 µM. HEK293-KCC2, thallium flux FluoZin2 fluorescence; bidirectional: low = inhibitor, high = activator. AID 1717;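 active means thallium flux slope beyond 3 SD from same-plate DMSO control mean in most replicates, usually higher, sometimes lower; inconclusive means repeat tests gave conflicting results; inactive means no significant difference from controls in most replicates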;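 further: slope of initial-normalized fluorescence between seconds 10 and 20 after thallium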
HEK counter2: acts in parental HEK cells, second KCC2 counter-screen | shares compounds with Cl transport mod | HEK293 parental, thallium flux FluoZin-2 fluorescence slope | thallium flux slope at 10 µM | 3,700 tested, 33% active | AID 1718;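 active means thallium flux slope above the same plate's solvent-control mean plus 3 SD in both duplicate wells; inconclusive means duplicate wells that disagreed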;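 further: run without ouabain in cells lacking the KCC2 cotransporter; slope of fluorescence scaled to its starting value between 10 and 20 s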
Starred values were filed as active, the others as inactive; ? = inconclusive; nt = no result given.

SMILES	Ins promoter up	L major viab	Cl transport mod	WT yeast gro inh	ROMK primary	Insulin prom inh	KCC2 sec1	KCC2 bumet counter	KCC2 secondary2	HEK293 Tl flux	KCC2 retest ouab	HEK counter2
COc1ccc(S(=O)(=O)N2CCC(C(=O)N3CCOCC3)CC2)cc1Cl	-0.28	-5	1.3	-8	0.42	nt	nt	nt	nt	nt	nt	nt
COc1cc(-c2nc(CN3CCN(c4ncccn4)CC3)c(C)o2)ccc1F	nt	-3	-3*	8	-0.91	nt	0.0059	0.0043	0.032	?	0.021	?
O=C(NCc1ccco1)c1ccc(-c2cccc(Cl)c2)o1	-0.03	-5	nt	-2	nt	nt	nt	nt	nt	nt	nt	nt
CC(C)Cn1c(-c2csc3c2CCCC3)n[nH]c1=S	nt	-1	4.8*	50	nt	-38	0.011	0.033*	0.031	0.011*	0.029*	0.01
CCc1cc2ccc(OC)cc2nc1SCC(=O)NNC(=O)c1ccco1	-0.13	-9	17*	3	0.41	nt	0.0081	0.018*	0.034	0.028*	0.025*	0.014*
O=C(CCNS(=O)(=O)c1ccc(Br)s1)NC1CCCC1	0.09	-7	-0.14	-3	nt	nt	nt	nt	nt	nt	nt	nt
CCn1c(=O)cc(OCC(=O)N2CCN(c3cccc(C(F)(F)F)c3)CC2)c2ccccc21	-0.27	7	-1.7	0	nt	nt	0.0079	0.0058	0.028	0.0065	?	0.01
COc1ccccc1C(=O)Nc1c2c(nn1-c1cccc(C)c1C)CS(=O)C2 (stereo not given)	0	-2	6.7*	2	nt	nt	0.0068	0.0039	0.028	?	0.018	0.0097
Fc1ccccc1-c1csc(=Nc2cccnc2)n1CC1CCCO1 (stereo not given)	-1.9	11	0.12	2	0.42	20	nt	nt	nt	nt	nt	nt
CC(NC(=O)c1ccnc(C(C)(C)C)c1)c1ccccc1 (stereo not given)	-0.48	-2	0.55	19	-0.073	-200	0.019	?	?	0.0071	0.015	0.0094
Cc1cc(C)nc(/N=C2\NC(=O)CC(C(=O)O)N2c2cccc(Cl)c2)n1 (stereo not given)	0.37	-1	0.71	0	0.069	nt	nt	nt	nt	nt	nt	nt
CC[C@H](C)[C@@H](C(=O)N1CCNCC1)n1cc([C@@H](N)CC(C)C)nn1	1.3	-5	0.051	-12	nt	nt	nt	nt	nt	nt	nt	nt
COC(=O)C(NS(=O)(=O)c1ccccc1Br)C(C)C (stereo not given)	0.06	nt	0.08	nt	nt	nt	nt	nt	nt	nt	nt	nt
COc1ccc(N2C(=O)C(F)(F)C2c2ccccc2F)cc1 (stereo not given)	0.62	3	0.2	-13	nt	0	nt	nt	nt	nt	nt	nt
CC(Nc1nc(-c2ccccc2O)nc2ccccc12)c1ccccc1 (stereo not given)	-1.2	nt	0.0021	nt	0.11	nt	nt	nt	nt	nt	nt	nt
NC(=S)N=Nc1c(O)[nH]c2c(Br)cc(Br)cc12	-0.1	7	25*	26	nt	nt	0.0075	0.027*	0.04*	0.018*	0.036*	0.017*
O=C(CSc1nnc(COc2cccc3cccnc23)o1)c1ccc(F)cc1	0.94	1	nt	11	-0.59	-50	0.0067	0.0052	0.033	0.0035	0.015*	0.011
c1cnc2c(SCc3ccc(-c4nnco4)cc3)cccc2c1	-1.2	10	-5.7*	12	-0.61	nt	0.011	0.015*	0.035	0.0041	0.021*	0.012
